High-throughput results as filed in PubChem.
This excerpt belongs to a sample that is enriched for hits.
NOMO-1 viab: STK33 inhibitor candidate reducing NOMO-1 cell viability; 37,000 tested, 7.5% active; inhibition, % (test concentration not listed); AID 2330; NOMO-1 AML viability, CellTiter-Glo luminescence, 72 h; in the data active = inhibition above about 80%
STK33 inh: human STK33 kinase inhibition; Q9BYT3; ADP-Glo luminescence, MBP substrate; inhibition, % at 12.5 µM; 27,000 tested, 0.44% active; AID 2322; in the data active = inhibition above about 20%
Target sequence (Q9BYT3 whole entry, looked up): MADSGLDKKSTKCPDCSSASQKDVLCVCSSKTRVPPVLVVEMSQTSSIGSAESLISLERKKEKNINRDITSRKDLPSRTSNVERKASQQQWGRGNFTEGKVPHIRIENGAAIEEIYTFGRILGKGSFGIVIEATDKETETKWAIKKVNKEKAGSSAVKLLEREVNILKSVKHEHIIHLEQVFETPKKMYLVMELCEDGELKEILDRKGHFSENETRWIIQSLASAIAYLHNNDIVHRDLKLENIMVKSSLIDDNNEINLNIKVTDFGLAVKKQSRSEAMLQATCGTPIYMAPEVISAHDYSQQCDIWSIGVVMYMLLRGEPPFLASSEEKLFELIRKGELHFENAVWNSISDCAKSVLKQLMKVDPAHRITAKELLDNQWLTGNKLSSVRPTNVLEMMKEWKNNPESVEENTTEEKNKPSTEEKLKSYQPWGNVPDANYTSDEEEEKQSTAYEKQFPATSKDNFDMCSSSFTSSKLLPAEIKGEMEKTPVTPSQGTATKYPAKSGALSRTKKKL
PD-1 reversal: activators reversing PD-1 mediated T-cell inhibition | primary human CD4 T cells, PD-L1 beads, CellTiter-Glo 96 h | activation, % (no concentration beside the values) | 29,000 tested, under 10 active | AID 2316; call rule not given here;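 also: 0% = median vehicle wells and 100% = positive control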
Active calls of the source: *; u = inconclusive; x = no result shown.

SMILES | NOMO-1 viab | STK33 inh | PD-1 reversal
COc1ccc(NC(=O)CCN2C(=O)c3ccccc3C2=O)cc1Cl | 4 | -2 | 3
O=C(CSc1nc2sc3c(c2c(=O)[nH]1)CCCC3)Nc1ccc(Cl)cc1 | 22 | 7 | x
COc1ccccc1CCNC(=O)c1cc(-c2ccccn2)nc2ccc(Br)cc12 | 25 | 3 | -1
Cc1c(NC(=O)c2ncn[nH]2)cccc1-c1nc2cc(Cl)ccc2o1 | 29 | 3 | x
C[C@H](CO)N1C[C@H](C)[C@@H](CN(C)Cc2ccc3c(c2)OCO3)Oc2ccc(NC(=O)Nc3cccc4ccccc34)cc2C1=O | 43 | x | -1
COc1ccc(C)cc1S(=O)(=O)N1CCC(C(=O)Nc2cc(Cl)ccc2Cl)CC1 | 13 | -8 | -3
O=C(O)CC(C(=O)Nc1cc(C(F)(F)F)cc(C(F)(F)F)c1)C1=CCCCC1 (stereo unspecified) | 16 | x | 0
COc1ccc(C(=O)Nc2sc3c(c2C(=O)NC2CCS(=O)(=O)C2)CCCC3)cc1OC (stereo unspecified) | -3 | 3 | 1
COc1cc2c(cc1OC)CN(C(=O)[C@@H]1[C@H]3C(=O)O[C@H](c4ccccc4)[C@H](c4ccccc4)N3[C@H](c3ccc(OCCO)cc3)[C@@]13C(=O)Nc1ccc(C#CC4=CCCCC4)cc13)CC2 | x | 18 | x
C[C@H](CO)N1C[C@H](C)[C@H](CN(C)C(=O)Nc2ccccc2)Oc2c(NC(=O)Nc3cccc4ccccc34)cccc2C1=O | 73 | x | -3
C[C@@H]1CN([C@@H](C)CO)C(=O)c2cccc(NC(=O)Nc3ccc(C(F)(F)F)cc3)c2O[C@H]1CN(C)Cc1ccc(C(F)(F)F)cc1 | 116* | x | -6
CS(=O)(=O)N(CC(=O)NC1CCCC1)c1cc(Cl)c(Cl)cc1Cl | -21 | -3 | 0
C[C@@H]1CN([C@H](C)CO)C(=O)c2cccc(NC(=O)c3ccc(-c4nccs4)cc3)c2O[C@@H]1CN(C)Cc1ccc(C(=O)Nc2ccccc2N)cc1 | 142* | x | -4
Cc1cc(NC(=O)CN(c2cc(Cl)ccc2C)S(C)(=O)=O)ccc1Br | 67 | 0 | 2
COc1ccc(C(=O)n2nc3c(c2-c2ccc(OC)cc2)COC(C)(C)C3)cc1 | -4 | x | 1
COc1ccc(S(=O)(=O)N[C@H]2CCN(Cc3cccc(OCCO)c3)C2)cc1 | x | 0 | x
O=C(CCCN1C(=O)c2ccccc2C1=O)Nc1ccc(Nc2ccccc2)cc1 | 102* | 4 | -9
Cc1ccc(OCCSc2n[nH]c3nc4ccccc4n23)cc1 | 35 | 4 | x
C[C@@H]1CN([C@@H](C)CO)C(=O)c2cccc(NC(=O)Nc3ccc(C(F)(F)F)cc3)c2O[C@@H]1CN(C)Cc1ccc(C(=O)O)cc1 | -12 | x | 1
Cc1ccccc1NC(=O)CSc1nc(-c2ccc(Cl)cc2)cc(C(F)(F)F)n1 | 95* | -1 | x
C[C@@H]1CN([C@@H](C)CO)C(=O)c2cccc(NC(=O)c3nc4ccccc4s3)c2O[C@@H]1CN(C)S(=O)(=O)c1ccc(Cl)cc1 | 113* | x | -2
C[C@H](CO)N1C[C@H](C)[C@H](CN(C)Cc2ccc(C(=O)Nc3ccccc3N)cc2)Oc2c(NC(=O)Nc3ccc(F)cc3)cccc2C1=O | 97* | x | 0
Cc1ccc(N(CC(=O)Nc2c(C)n(C)n(-c3ccccc3)c2=O)S(C)(=O)=O)cc1Cl | 9 | -2 | 1
Cc1nn(CC(=O)Nc2sc3c(c2C#N)CCCC3)c(C)c1[N+](=O)[O-] | -1 | -3 | x
COc1ccc(C(=O)Nc2ccc(Cl)cc2)cc1S(=O)(=O)Nc1ccc(Cl)cc1 | 70 | x | -1
SMILES | NOMO-1 viab | STK33 inh | PD-1 reversal
C[C@@H]1CCCCO[C@H](CN(C)Cc2ccc(C(=O)O)cc2)[C@@H](C)CN([C@H](C)CO)C(=O)c2cc(NC(=O)c3ccccc3)ccc2O1 | 0 | -1 | 1
COc1cc(-c2cc(=O)c3c(O)c(OC)c(OC)c(O)c3o2)ccc1O | x | 65* | x
Cc1ccc(N(C(C)C(=O)Nc2ccccc2Br)S(C)(=O)=O)cc1C (stereo unspecified) | 20 | -1 | 3
COc1ccc(CN(C)C[C@@H]2Oc3c(NC(=O)Nc4ccc(OC)cc4)cccc3C(=O)N([C@H](C)CO)C[C@H]2C)cc1 | 65 | x | x
CCOc1ccc(NC(=O)CSc2nc(C)nc3sc4c(c23)CCCC4)cc1 | 28 | 4 | -1
C[C@@H]1CN([C@H](C)CO)C(=O)c2cccc(NC(=O)Nc3ccc(C(F)(F)F)cc3)c2O[C@@H]1CN(C)S(=O)(=O)c1ccc(Cl)cc1 | 117* | x | -7
CCc1ccc(NC(=O)CSc2nnc(C)n2-c2ccccc2)cc1 | -29 | -3 | 1
C[C@H](CO)N1C[C@H](C)[C@H](CN(C)S(=O)(=O)c2cccs2)Oc2ccc(NC(=O)Nc3ccc4c(c3)OCO4)cc2CC1=O | 86* | 2 | 1
Cc1ccc(O)c(C2=Nc3ccccc3N=C(C(F)(F)F)C2)c1 | 89* | u | -21
O=C(CC1(O)C(=O)N(Cc2ccccc2)c2ccc(Cl)cc21)c1ccncc1 (stereo unspecified) | 117* | -1 | -5
